We go through eight compounds from ChEMBL document CHEMBL3988442, “University of Dundee, Small-Polar-MMV Screening Library” (2021).

For some of these results: Measured potencies and affinities stand elsewhere.

Common to all, as to design: scale not given: direction of the effect not stated beside the values
Assay [1] has as its target Protein translocase subunit SecA (Escherichia coli (strain K12)) (UniProt P10408). The assay is described as follows: Assay to Identify E. coli SecA ATPase Inhibitors. The format is functional. The conditions noted are these: 30 µM.
The target in assay [2] is T1, Ubiquitin-activating enzyme e1, putative (Leishmania donovani (strain BPK282A1)) (UniProt E9BSI1).
T1 sequence (whole entry): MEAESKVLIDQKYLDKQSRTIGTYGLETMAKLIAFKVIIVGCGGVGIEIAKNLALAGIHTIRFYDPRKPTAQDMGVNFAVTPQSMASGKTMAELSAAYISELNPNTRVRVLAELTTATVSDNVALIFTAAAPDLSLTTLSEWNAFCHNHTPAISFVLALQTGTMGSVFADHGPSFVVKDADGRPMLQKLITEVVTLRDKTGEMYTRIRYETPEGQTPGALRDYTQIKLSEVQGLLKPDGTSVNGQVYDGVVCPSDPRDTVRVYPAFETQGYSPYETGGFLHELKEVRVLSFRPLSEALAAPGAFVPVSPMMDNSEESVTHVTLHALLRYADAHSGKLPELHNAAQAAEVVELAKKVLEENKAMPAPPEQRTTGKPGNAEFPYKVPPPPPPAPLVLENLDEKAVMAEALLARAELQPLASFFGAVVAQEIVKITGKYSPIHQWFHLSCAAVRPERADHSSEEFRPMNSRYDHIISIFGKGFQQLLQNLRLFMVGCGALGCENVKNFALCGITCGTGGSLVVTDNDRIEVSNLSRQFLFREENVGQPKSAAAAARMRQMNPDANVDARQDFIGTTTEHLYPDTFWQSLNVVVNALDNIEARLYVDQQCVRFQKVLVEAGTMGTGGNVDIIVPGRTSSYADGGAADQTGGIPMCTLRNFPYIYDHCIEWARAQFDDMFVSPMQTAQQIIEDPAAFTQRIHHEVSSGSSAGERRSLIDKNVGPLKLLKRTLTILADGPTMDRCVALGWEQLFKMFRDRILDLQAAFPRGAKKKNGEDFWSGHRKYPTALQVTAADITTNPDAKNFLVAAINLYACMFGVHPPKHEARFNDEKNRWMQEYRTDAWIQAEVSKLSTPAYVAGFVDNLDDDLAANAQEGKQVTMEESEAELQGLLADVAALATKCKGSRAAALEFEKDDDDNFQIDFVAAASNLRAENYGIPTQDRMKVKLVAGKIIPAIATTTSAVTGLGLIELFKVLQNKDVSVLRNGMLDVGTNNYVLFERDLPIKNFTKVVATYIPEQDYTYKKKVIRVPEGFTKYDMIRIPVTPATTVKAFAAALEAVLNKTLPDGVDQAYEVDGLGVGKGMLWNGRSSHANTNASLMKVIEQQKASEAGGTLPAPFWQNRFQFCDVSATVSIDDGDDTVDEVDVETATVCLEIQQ
The assay is described as follows: Leishmania donovani Ubiquitin Activating Enzyme (LdE1). Type of assay: functional. As to conditions: 30 µM.

For assay [3], the target named is AMP-activated protein kinase, AMPK (Homo sapiens) (UniProt P54646+O43741+P54619+Q9UGJ0+Q9Y478+Q13131+Q9UGI9). The experiment in a line: AMP-dependent Kinase enzyme assay. An in vitro enzyme assay that detects ADP turnover that is directly proportional to AMPK activity. This uses naive AMPK that is activated during the assay with MK-8722. The format is functional. As to conditions: 30 µM.

For assay [4], the target named is Sialic acid-binding Ig-like lectin 9 (Homo sapiens) (UniProt Q9Y336). The assay is described as follows: Hs-Siglec9 ALPHAscreen SOP 20170721. As to conditions: 10 µM.
Sequence of Sialic acid-binding Ig-like lectin 9 (Homo sapiens) (Q9Y336 whole entry): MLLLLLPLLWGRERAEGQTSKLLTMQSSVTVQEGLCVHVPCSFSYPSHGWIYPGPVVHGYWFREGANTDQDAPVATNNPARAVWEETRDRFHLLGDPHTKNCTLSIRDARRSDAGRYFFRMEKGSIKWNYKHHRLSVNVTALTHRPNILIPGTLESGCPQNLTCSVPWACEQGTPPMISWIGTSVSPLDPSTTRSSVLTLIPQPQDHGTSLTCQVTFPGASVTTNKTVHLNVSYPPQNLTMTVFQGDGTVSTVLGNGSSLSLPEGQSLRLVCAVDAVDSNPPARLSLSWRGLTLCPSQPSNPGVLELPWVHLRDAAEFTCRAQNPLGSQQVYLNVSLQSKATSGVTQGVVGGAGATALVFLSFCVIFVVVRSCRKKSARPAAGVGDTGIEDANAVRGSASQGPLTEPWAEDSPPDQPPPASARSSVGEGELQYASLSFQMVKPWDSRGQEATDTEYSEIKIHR
The test system of assay [5] is Trypanosoma cruzi. The experiment in a line: Trypanosoma cruzi phosphomannomutase and mannose-1-phosphate guanylyltransferase assay. Type of assay: functional. The conditions noted are these: 10 µM.
Assay [6] deals with T2, Arginase-2, mitochondrial (Homo sapiens) (UniProt P78540).
T2 sequence (whole entry): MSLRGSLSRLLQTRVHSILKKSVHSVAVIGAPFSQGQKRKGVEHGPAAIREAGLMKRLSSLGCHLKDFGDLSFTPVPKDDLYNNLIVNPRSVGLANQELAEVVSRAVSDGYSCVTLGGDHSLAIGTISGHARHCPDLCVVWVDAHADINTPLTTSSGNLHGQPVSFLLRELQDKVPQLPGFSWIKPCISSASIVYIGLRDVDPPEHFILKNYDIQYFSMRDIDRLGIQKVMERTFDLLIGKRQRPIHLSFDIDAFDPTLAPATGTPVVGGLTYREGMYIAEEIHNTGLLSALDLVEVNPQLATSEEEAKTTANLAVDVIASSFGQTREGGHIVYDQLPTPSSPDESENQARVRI
The assay is described as follows: in vitro enzyme assay to detect the production of urea directly proportional to the activity of Arginase II. Also: in the data most compounds retested in dose-response had high values. The format is functional. As to conditions: 33.3 µM.

Assay [7] has as its target T3, Proteasome subunit beta (Trypanosoma cruzi) (UniProt O96673).
T3 sequence (whole entry): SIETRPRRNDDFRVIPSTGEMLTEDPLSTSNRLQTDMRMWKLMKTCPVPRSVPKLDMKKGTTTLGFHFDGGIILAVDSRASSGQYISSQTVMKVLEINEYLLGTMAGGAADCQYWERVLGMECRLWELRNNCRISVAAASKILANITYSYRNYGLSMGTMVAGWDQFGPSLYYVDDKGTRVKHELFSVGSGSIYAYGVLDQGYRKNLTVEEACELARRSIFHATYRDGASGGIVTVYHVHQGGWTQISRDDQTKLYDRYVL
The experiment in a line: Trypanosoma cruzi proteasome chymotrypsin-like activity (TcProtChymo) assay. Also: in the data most compounds retested in dose-response had high values. The format is functional. As to conditions: 9.37 µM.

The species named for assay [8] is Homo sapiens. The experiment in a line: To identify inhibition of the IFN signalling (Jak-Stat) pathway via expression of an eGFP reporter gene under the control of an IFN-stimulated response element (ISRE) containing MxA promoter. The format is functional. As to conditions: 30 µM. In general terms: Reporter assays use an easily measured gene product as a stand-in for the process of interest.

Assay [9] addresses T4, Tyrosyl-tRNA synthetase, putative (Trypanosoma cruzi (strain CL Brener)) (UniProt Q4DSP6).
T4 sequence (whole entry): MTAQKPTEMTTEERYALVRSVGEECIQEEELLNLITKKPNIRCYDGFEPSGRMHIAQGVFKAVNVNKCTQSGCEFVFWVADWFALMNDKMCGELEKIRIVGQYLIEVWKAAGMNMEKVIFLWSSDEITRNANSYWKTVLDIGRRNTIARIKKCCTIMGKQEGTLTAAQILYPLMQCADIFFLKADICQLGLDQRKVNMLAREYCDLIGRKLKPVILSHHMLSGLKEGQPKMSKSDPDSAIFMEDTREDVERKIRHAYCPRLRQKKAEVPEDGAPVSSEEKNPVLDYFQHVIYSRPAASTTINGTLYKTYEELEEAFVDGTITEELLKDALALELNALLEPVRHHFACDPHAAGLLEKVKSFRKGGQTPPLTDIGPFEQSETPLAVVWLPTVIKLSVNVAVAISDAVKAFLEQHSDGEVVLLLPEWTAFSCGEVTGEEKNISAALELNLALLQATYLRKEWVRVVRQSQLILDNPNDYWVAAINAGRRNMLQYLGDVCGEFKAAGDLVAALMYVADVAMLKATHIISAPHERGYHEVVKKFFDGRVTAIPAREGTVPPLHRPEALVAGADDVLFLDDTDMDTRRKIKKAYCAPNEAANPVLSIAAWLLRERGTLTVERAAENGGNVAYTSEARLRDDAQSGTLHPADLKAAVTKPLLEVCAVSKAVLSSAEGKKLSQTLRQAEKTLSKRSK
The assay is described as follows: Trypanosoma cruzi tyrosyl tRNA synthetase (TcYRS) _High Tyrosine SOP. Also: in the data most compounds retested in dose-response had high values. As to conditions: 30 µM. The format is functional.

The target of assay [10] is T4, Tyrosyl-tRNA synthetase, putative (Trypanosoma cruzi (strain CL Brener)). The assay is described as follows: Trypanosoma cruzi tyrosyl tRNA synthetase (TcYRS) SOP. The format is functional. As to conditions: 30 µM.
The target of assay [11] is Chromo domain-containing protein 1 (Saccharomyces cerevisiae (strain ATCC 204508 / S288c) (Baker's yeast)) (UniProt P32657). The assay is described as follows: ScCHD-1 Enzyme Inhibition Assay. Also: in the data most compounds retested in dose-response had high values. Type of assay: functional. As to conditions: 30 µM.
Sequence of Chromo domain-containing protein 1 (Saccharomyces cerevisiae (strain ATCC 204508 / S288c) (Baker's yeast)) (P32657 whole entry, the tested form may be a part): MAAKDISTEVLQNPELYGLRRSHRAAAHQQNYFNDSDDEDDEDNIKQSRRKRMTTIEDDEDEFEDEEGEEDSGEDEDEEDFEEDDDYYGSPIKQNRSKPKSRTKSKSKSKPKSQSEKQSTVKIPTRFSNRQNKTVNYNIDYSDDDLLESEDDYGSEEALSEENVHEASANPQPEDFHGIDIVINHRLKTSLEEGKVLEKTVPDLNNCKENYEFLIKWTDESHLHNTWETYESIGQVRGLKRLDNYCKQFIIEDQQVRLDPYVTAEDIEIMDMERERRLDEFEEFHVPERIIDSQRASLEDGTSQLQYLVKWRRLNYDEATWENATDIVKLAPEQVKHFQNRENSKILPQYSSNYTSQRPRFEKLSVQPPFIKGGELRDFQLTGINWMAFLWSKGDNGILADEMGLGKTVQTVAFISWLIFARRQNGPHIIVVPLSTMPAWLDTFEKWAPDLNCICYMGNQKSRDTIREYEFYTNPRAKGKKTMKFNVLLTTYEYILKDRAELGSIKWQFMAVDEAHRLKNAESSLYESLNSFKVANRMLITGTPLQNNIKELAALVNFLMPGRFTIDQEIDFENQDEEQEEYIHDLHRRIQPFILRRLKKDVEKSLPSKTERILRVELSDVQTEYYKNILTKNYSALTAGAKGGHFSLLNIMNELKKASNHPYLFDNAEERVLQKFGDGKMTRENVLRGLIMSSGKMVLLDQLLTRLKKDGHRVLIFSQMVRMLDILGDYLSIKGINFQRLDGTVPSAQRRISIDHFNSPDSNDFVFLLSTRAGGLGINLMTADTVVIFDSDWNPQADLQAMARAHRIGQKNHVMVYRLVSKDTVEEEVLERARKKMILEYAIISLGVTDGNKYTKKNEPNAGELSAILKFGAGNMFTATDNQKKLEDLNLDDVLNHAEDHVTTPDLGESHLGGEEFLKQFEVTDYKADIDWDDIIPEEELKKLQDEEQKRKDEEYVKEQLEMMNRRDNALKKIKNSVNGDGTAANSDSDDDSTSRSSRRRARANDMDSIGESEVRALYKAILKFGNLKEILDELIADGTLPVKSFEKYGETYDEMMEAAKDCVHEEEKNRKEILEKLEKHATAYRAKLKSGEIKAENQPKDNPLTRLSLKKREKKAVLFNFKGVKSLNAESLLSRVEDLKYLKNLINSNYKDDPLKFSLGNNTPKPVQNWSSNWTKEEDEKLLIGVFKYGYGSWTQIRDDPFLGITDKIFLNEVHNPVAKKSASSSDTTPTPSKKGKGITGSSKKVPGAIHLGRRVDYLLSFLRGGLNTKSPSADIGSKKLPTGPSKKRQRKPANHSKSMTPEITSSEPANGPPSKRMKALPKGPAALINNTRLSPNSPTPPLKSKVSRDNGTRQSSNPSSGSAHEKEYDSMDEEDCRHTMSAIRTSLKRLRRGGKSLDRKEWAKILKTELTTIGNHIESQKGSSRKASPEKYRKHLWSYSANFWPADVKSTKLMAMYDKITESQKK

Sequence of Protein translocase subunit SecA (Escherichia coli (strain K12)) (P10408 whole entry): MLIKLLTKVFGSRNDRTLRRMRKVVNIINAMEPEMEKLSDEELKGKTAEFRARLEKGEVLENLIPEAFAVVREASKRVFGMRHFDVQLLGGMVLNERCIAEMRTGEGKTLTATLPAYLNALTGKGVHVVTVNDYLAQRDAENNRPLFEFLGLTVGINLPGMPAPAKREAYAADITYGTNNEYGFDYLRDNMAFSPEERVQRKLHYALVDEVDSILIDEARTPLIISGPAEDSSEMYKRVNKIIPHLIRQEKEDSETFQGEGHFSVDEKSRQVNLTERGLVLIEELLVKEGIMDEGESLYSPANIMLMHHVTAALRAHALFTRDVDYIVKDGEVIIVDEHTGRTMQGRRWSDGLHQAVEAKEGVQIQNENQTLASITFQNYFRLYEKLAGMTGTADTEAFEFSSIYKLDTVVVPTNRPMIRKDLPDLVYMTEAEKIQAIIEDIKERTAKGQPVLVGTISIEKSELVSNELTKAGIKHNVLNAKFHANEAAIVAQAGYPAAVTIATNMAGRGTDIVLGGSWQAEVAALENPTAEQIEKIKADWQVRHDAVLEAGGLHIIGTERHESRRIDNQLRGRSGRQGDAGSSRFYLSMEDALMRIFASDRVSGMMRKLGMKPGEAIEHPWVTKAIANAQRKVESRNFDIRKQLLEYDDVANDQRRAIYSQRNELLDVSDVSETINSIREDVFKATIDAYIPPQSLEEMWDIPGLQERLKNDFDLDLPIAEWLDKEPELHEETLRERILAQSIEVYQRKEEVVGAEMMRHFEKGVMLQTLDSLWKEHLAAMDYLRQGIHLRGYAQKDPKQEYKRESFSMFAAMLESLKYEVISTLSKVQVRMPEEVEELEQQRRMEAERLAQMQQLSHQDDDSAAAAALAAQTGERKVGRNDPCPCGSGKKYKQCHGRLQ

On to `Cc1cc(=O)n(CC(=O)Nc2ccc(C(N)=O)cc2)nc1C`, for which the Percent Effect in assay [1] is -0.496%; in assay [2] it was 0%; in assay [3] it was -2.6%; in assay [4] it was 15.7%; in assay [5], 3.67%; in assay [6], 0.952%. Also, the Percent Effect in assay [7] was 11.6%; in [8], 4.44%; in assay [9], 1.59%; in [10], 9.76%; in [11], -0.0727%.
Take `CCN(C)c1ncnc2c1CCN(C(=O)N1CCCC1)CC2`: the Percent Effect in assay [1] is 1.86%; in assay [2] it was 10.7%; in assay [3], -0.0235%; in [4], 0.87%; in assay [5] it was -8.88%; in assay [6] it was -54.7%. Further, the Percent Effect in [7] is 17.6%; in assay [8] it was -9.36%; in assay [9] it was 4.17%; in [10], 15%; in assay [11], -5.04%.
In the case of `CCOc1ncccc1C(=O)NCCN(CC)C1CC1`, the Percent Effect is -6.27% in assay [1]; 3.8% in assay [2]; 1.07% in assay [3]; -1.89% in assay [4]; -0.103% in assay [5]; 5.38% in assay [6]. The Percent Effect in assay [7] was 8.75%; in [8], 5.7%; in assay [9] it was 1.04%; in [10] it was 0%; in [11], -23.1%.
On to `CC(c1ccc(F)c(F)c1)N1CCN(Cc2nccn2C)CC1` (stereo not drawn), for which the Percent Effect is 0.457% in assay [1]; 20.8% in assay [2]; -8.62% in assay [3]; 5.23% in [4]; -7.68% in [5]; 5.69% in [6]. For the same compound, the Percent Effect in assay [7] is 8.62%; in assay [8], 40.9%; in assay [9] it was -5.83%; in assay [10], -2.44%; in assay [11], -9.27%.
Regarding `Cn1cc(CCNC(=O)NC2CCS(=O)(=O)C2)cn1` (stereo not drawn), the Percent Effect in [1] is -5.97%; in assay [2], -1.39%; in assay [3], -3.17%; in assay [4] it was -1.6%; in [5], -4.57%; in assay [6] it was -0.442%. In addition, the Percent Effect was 11.8% in assay [7]; -0.804% in assay [8]; 0% in assay [9]; 5.13% in [10]; -1.44% in [11].
On to `COCCC(=O)N1CCc2cc(Cl)cc(Cl)c2C1`, for which the Percent Effect in assay [1] was -3.86%; in [2] it was -44.2%; in [3], 0.226%; in assay [4], 19.2%; in assay [5] it was 1.87%; in [6], 0%. Besides, the Percent Effect was 14% in assay [7]; -16.1% in assay [8]; -3.23% in assay [9]; -1.24% in assay [10]; 126% in assay [11].
For `COc1ccccc1N1CCC(CNCc2cccc(O)c2)C1` (stereo not drawn), the Percent Effect in [1] is -2.9%; in [2], -5.41%; in assay [3], 15.1%; in assay [4] it was 11%; in assay [5] it was 1.6%; in assay [6], -4.81%. In addition, the Percent Effect in assay [7] was 4.14%; in assay [8], 20.2%; in [9], 0.493%; in assay [10] it was 6.17%; in [11], -6.34%.
For `O=C(c1ccc[nH]1)N1CCN(CC2CCOc3ccccc3C2)CC1` (stereo not drawn), the Percent Effect is -7.81% in [1]; 1.39% in assay [2]; -3.67% in [3]; 14.8% in assay [4]; 1.07% in [5]; -1.77% in assay [6]. In addition, the Percent Effect in [7] was 4.04%; in assay [8], -2.27%; in [9], 3.16%; in assay [10], -7.69%; in [11] it was -1%.
